Assay results reported in PubChem BioAssay (NCI).
The panel holds about 79,000 compounds, 15% with a hit somewhere; the sample as a whole holds those more often. Rule as the data show it: active = growth inhibition above about 70%; inactive = the rest.

Key:
[1] = NCI Yeast Anticancer Drug Screen. Data for the rad50 strain (AID 155);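 also: 0% = growth of vehicle-only cultures of the same strain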; conditions: S. cerevisiae rad50 strain growth inhibition; at 50.0 µM; active compounds read high
In short: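 Relative growth inhibition (compound vs vehicle) was measured in yeast with a defined repair-gene alteration.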

[2] = NCI Yeast Anticancer Drug Screen. Data for the mec2-1 strain (AID 157); conditions: S. cerevisiae mec2-1 strain, at 50.0 µM, active compounds read high
In short: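 Readout is yeast growth inhibition, normalised to vehicle-treated controls, in the mec2-1 strain exposed to compound.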

[3] = NCI Yeast Anticancer Drug Screen. Data for the sgs1 mgt1 strain (AID 161);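 also: 0% = growth of cultures given vehicle only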; conditions: S. cerevisiae sgs1 mgt1 strain, at 50.0 µM, active compounds read high
In short: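 Growth of a repair-deficient yeast mutant was monitored after compound treatment and expressed as inhibition relative to vehicle-treated cultures.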

[4] = NCI Yeast Anticancer Drug Screen. Data for the cln2 rad14 strain (AID 165);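 also: 0% = growth equal to vehicle treated cultures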; conditions: S. cerevisiae cln2 rad14 strain, at 50.0 µM, active compounds read high
In short: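 Relative to vehicle controls, growth inhibition of compound-treated cln2 rad14 yeast was recorded.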

[5] = NCI Yeast Anticancer Drug Screen. Data for the bub3 strain (AID 167); conditions: S. cerevisiae bub3 mutant strain, at 50.0 µM, active compounds read high
In short: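 Screening used yeast with an engineered genetic alteration affecting cell cycle control. Compound-exposed cultures were compared with vehicle cultures, and reduced growth was taken as inhibition.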

[6] = NCI Yeast Anticancer Drug Screen. Data for the mlh1 rad18 strain (AID 175); conditions: S. cerevisiae mlh1 rad18 strain growth inhibition; at 50.0 µM; active compounds read high
In short: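 Test agents were incubated with a yeast strain of defined genotype (DNA damage repair defect). Inhibition of growth was derived by comparison with vehicle-exposed cultures.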

Measured: growth inhibition

O=C1c2ccccc2C(=C(c2ccccc2)c2ccccc2)c2ccccc21
inactive: [1] 29.1% | [2] -19.5% | [3] -10.3% | [4] 10.6% | [5] 5.35% | [6] -4.75%

COc1ccc(OC)c(C(N)=O)c1
inactive: [1] -0.1% | [2] 13.8% | [3] -1.25% | [4] 0.95% | [5] 0.85% | [6] -2.5%

Cc1ccn2c(=O)c(CCBr)c(C)nc2c1
inactive: [1] 12.8% | [2] -4.65% | [3] 5.25% | [4] 13.8% | [5] 6.05% | [6] 2.25%

COC(=O)c1c2c(cc3c1CC1(C3)Cc3cc4c(c(C(=O)OC)c3C1)CCC4)CCC2
inactive: [1] 3.25% | [2] -35.6% | [3] -3.65% | [4] -0.8% | [5] -7.85% | [6] 10.3%

COc1cccc(C2N=NC3=C(CCCC3)N2O)c1O (configuration not stated)
inactive: [1] 14.4% | [2] 11% | [3] 10.2% | [4] 21.4% | [5] 25.1% | [6] 19.5%

N=Cc1ccccc1O
inactive: [1] -3.3% | [2] -10.3% | [3] -4.8% | [4] 7.8% | [5] 2.9% | [6] 2.55%

Cn1c(=O)c2c(nc3sc4ccccc4c(=O)n32)n(C)c1=O
inactive: [1] 19.2% | [2] -9.05% | [3] -7.4% | [4] 16.6% | [5] -30.9% | [6] 13.8%

Fc1ccccc1-c1ccccc1
inactive: [1] -26.4% | [2] -1.5% | [3] -13.5% | [4] -37.5% | [5] -10.8% | [6] -11.2%

CCCCSc1n[nH]c(=O)nc1N
inactive: [1] -5.5% | [2] -7.95% | [3] -3.1% | [4] -11.3% | [5] -11.6% | [6] 3.9%

O=C(NC(=S)Nc1ccsc1)c1ccccc1
inactive: [1] 14.6% | [2] 0.7% | [3] 2.6% | [4] 8.85% | [5] -2.15% | [6] -6.35%

CCCC(=O)OCc1ccc(Cl)c(Cl)c1
inactive: [1] 21.6% | [2] 16% | [3] 9.45% | [4] 8% | [5] 9.15% | [6] -3.85%

NC1=NC(c2ccc(Cl)cc2)N(c2ccc(S(N)(=O)=O)cc2)C(N)=N1 (configuration not stated)
inactive: [1] 9.05% | [2] -4.35% | [3] -24.5% | [4] -21.9% | [5] -11.3% | [6] 21.6%

O=Cc1ccccc1CCn1c(=O)c2cc3c(=O)n(CCc4ccccc4C=O)c(=O)c3cc2c1=O
inactive: [1] 33.7% | [2] 18.9% | [3] 11.8% | [4] -11.8% | [5] -4.35% | [6] 18.8%

O=[N+]([O-])c1nccn1CC(O)CN1CCCCC1 (configuration not stated)
inactive: [1] 5.95% | [2] -1.15% | [3] 16.8% | [4] -4.85% | [5] -7.85% | [6] 18.9%

C=CC[N+](CC)(CC)CC
inactive: [1] 12.3% | [2] -0.45% | [3] 2.35% | [4] 12.3% | [5] 19.4% | [6] 13.3%

CCCC(=O)C1=CC(C(C)C)CCC1C (configuration not stated)
inactive: [1] 12.6% | [2] -4.4% | [3] -4.05% | [4] -12.2% | [5] 1.15% | [6] 1%

NC(=O)c1ccc(NCC2=CC(=O)C=CC2=O)cc1
inactive: [1] -9.85% | [2] 3.25% | [3] -5.05% | [4] -2.6% | [5] -17.9% | [6] 16.8%

CCOC(=O)c1nc2ccccc2nc1Nc1ccc(F)cc1
inactive: [1] -2.35% | [2] -7.5% | [3] 1.75% | [4] 1.05% | [5] -21.1% | [6] -38%

O=[N+]([O-])c1ccc(C2CC(c3ccccc3)=NN2c2ccccc2)cc1 (configuration not stated)
inactive: [1] 7.65% | [2] -8.85% | [3] 1.3% | [4] -8.9% | [5] 17.9% | [6] -9.05%

CC(C)C(N)=O
inactive: [1] 5.1% | [2] -0.1% | [3] -7.15% | [4] -3% | [5] 12.1% | [6] -9.25%

CCOC(=O)CCCCC(N)=O
inactive: [1] -4.3% | [2] -7.6% | [3] -15.7% | [4] 1.15% | [5] 11.4% | [6] 2.7%

S=c1[nH]c(=S)c2nnn(-c3ccccc3)c2[nH]1
inactive: [1] -47% | [2] -38% | [3] -31.5% | [4] -25.9% | [5] -47.9% | [6] -34%

C=CS(=O)(=O)CCCCCCCCCCCCCCCCCC
inactive: [1] -2.35% | [2] 10.7% | [3] -18.4% | [4] -12.8% | [5] 5.3% | [6] 8.9%

O=c1oc2ccccc2c2c1cnn2-c1ccccc1
inactive: [1] -12.7% | [2] -4% | [3] -7.85% | [4] -5.9% | [5] -21.7% | [6] -4.45%

COc1cc2c(cc1OC)C1C(=O)c3c(O)cc4c(c3OC1CO2)C=CC(C)(C)O4 (configuration not stated)
inactive: [1] 49.8% | [2] 10.3% | [3] 14.3% | [4] 15.3% | [5] 33.9% | [6] 36.7%

CC(C)(C)c1cc2c(OP(c3ccccc3)c3ccccc3)c(c1)Cc1cc(C(C)(C)C)cc(c1OP(c1ccccc1)c1ccccc1)Cc1cc(C(C)(C)C)cc(c1OP(c1ccccc1)c1ccccc1)Cc1cc(C(C)(C)C)cc(c1OP(c1ccccc1)c1ccccc1)C2
inactive: [1] -11.8% | [2] -25.9% | [3] -38.5% | [4] -5.15% | [5] -18.7% | [6] -14.2%

CCS(=O)(=O)c1ccc(NC(=O)OC2CCCCCC2)cc1
inactive: [1] -2.65% | [2] -2.25% | [3] 25.8% | [4] -1.25% | [5] 12.3% | [6] 7.8%

CC(Cc1ccco1)C(=O)O (configuration not stated)
inactive: [1] 9.2% | [2] 15.4% | [3] -0.3% | [4] -14% | [5] 1.9% | [6] -11.2%

O=C(NCC1CC1)NC(=O)c1c(F)cccc1Cl
inactive: [1] -1.2% | [2] -13% | [3] 12.6% | [4] 20.8% | [5] 36.6% | [6] 9.65%

COc1cc(NC=O)c2c(c1)SCC(=O)N2
inactive: [1] -1.75% | [2] -52.5% | [3] -8.75% | [4] 6.7% | [5] 6.2% | [6] -6.6%

Nc1ncc2c(n1)-c1ccccc1OC2NC1CC1 (configuration not stated)
inactive: [1] 2.5% | [2] 12.1% | [3] -29.2% | [4] -5.55% | [5] -36.2% | [6] -4.65%

Cc1cc(-c2ccccc2)n(C(C(=O)c2ccccc2)c2ccccc2)n1 (configuration not stated)
inactive: [1] 13.8% | [2] -10.4% | [3] -0.15% | [4] -5.6% | [5] -26.7% | [6] -15.2%

Cc1ccc(S(=O)(=O)NCc2cccc([N+](=O)[O-])c2)cc1
inactive: [1] 6.25% | [2] -15.8% | [3] -13.6% | [4] 19% | [5] 18.2% | [6] 14.8%

C=CCOC(=O)C(F)(F)F
inactive: [1] 0.15% | [2] -4.25% | [3] -0.7% | [4] 4.35% | [5] 6.85% | [6] -1.4%

O=S(=O)(CS(=O)(=O)c1ccc(Br)cc1)c1ccc(Br)cc1
inactive: [1] 1.4% | [2] 33.1% | [3] -14.6% | [4] 20.8% | [5] 4.6% | [6] 12%

Cc1ccc(S(=O)(=O)O/N=C2\CCC\C2=C/c2ccccc2)cc1
inactive: [1] 7.65% | [2] -2.25% | [3] 26% | [4] 14.6% | [5] -8.55% | [6] 23.8%

O=C(CN1CCN(c2cccc(Cl)c2)CC1)N1CCc2c([nH]c3ccccc23)C1c1cccnc1 (configuration not stated)
inactive: [1] -15.3% | [2] -30.8% | [3] 1.6% | [4] 6% | [5] -2.25% | [6] -16.9%

Nc1ccc(S(=O)(=O)Nc2cnc3c(Cl)cccc3n2)cc1
inactive: [1] -11% | [2] 4.2% | [3] 10.9% | [4] -39.5% | [5] 32.2% | [6] -0.6%

O=C(O)CCC(=O)Nc1ccc(F)cc1
inactive: [1] 9.9% | [2] 26.6% | [3] 4.7% | [4] -86.3% | [5] 7.3% | [6] 1%

CC1=C(C(=O)Nc2ccccc2C)C(c2ccc(N(C)C)cc2)C(C(=O)Nc2ccccc2C)=C(C)N1
inactive: [1] -27% | [2] -20% | [3] -17.4% | [4] -11.2% | [5] -8.95% | [6] -13.8%

COC(=O)C1CC2CC1C1C2SC(F)(F)C1(F)F (configuration not stated)
inactive: [1] 0.2% | [2] -1.7% | [3] 6.4% | [4] 7.8% | [5] -5% | [6] 17.1%

CN(C)CC(CN(C)C)C(=O)c1ccc(OC2OC(CO)C(O)C(O)C2O)cc1 (configuration not stated)
inactive: [1] -4.95% | [2] -3.15% | [3] -18.4% | [4] 5.15% | [5] -9.35% | [6] 2.05%
